Assay results reported in PubChem BioAssay AID488969 (Vanderbilt High Throughput Screening Facility, 2010).
In all, about 110,000 compounds were measured (“z-score”: median about -0.1, highest 2% from about 2 on). The sample as a whole holds a higher share of the highest values than the screen did. Calls of active or inactive are those of the source.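 The calls were made as follows: active = z-score in the third read window above 3 or below -3; inactive = the rest.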

target: Metabotropic glutamate receptor 8 (Rattus norvegicus) (UniProt P70579); assay: mGluR8 Gi/Go-coupled signaling modulation – cell-based, rat, thallium flux, HTS, primary screen (AID 488969); conditions: HEK293 rat mGluR8, GIRK (G protein-gated inwardly rectifying potassium channel) thallium flux, FluoZin2; at 10 µM; stronger effect = higher value; submaximal glutamate (EC20) added with thallium
Sequence (P70579 whole entry, looked up): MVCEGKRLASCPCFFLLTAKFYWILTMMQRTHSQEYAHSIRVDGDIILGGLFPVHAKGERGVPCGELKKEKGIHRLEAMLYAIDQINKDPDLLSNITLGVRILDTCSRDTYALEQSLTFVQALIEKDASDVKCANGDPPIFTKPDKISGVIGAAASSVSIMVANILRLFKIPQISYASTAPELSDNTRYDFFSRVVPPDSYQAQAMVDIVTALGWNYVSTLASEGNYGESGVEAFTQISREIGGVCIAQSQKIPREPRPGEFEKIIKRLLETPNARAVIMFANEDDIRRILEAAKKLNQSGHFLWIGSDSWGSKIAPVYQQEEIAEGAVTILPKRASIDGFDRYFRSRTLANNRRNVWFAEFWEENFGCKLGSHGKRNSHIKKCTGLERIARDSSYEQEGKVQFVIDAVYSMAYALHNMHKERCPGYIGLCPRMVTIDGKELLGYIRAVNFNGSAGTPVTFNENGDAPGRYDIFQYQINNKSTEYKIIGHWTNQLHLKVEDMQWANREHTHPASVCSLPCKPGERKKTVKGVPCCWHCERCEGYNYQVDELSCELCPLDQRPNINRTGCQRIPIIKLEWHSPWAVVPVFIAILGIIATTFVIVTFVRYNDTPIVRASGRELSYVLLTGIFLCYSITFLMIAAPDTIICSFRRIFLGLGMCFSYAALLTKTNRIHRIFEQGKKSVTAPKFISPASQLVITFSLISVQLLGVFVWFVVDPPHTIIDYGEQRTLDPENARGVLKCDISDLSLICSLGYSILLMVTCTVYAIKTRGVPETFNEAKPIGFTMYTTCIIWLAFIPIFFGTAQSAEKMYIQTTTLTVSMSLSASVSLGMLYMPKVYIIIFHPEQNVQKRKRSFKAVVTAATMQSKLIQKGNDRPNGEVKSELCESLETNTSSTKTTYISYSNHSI

| Structure (SMILES) | z-score |
| --- | --- |
| Cc1sc2ncnc(N=Nc3c(O)[nH]c4ccccc34)c2c1C | -0.0288 |
| CN(C1CCCCC1)S(=O)(=O)c1ccc(NC(=S)NC(=O)c2cccs2)cc1 | 2.93 |
| COc1nc(NCCc2ccc(OC)c(OC)c2)nc(OC)n1 | -0.163 |
| CC(=O)NC(=S)Nc1ccc(-c2nc3ccc(C)cc3s2)cc1 | 0.23 |
| CC1(C)Cc2c(sc3[nH]c(=S)n(Cc4ccccc4)c(=O)c23)CO1 | 14.5 (active) |
| C=CCN1C(=O)C(CC(=O)Nc2ccccc2)SC1=Nc1c(C)n(C)n(-c2ccccc2)c1=O (centres undefined) | 1.07 |
| Cc1ccc(S(=O)(=O)Cc2ccc(C(=O)NCc3ccc4c(c3)OCO4)o2)cc1 | -0.326 |
| Cc1ccc(CNC(=O)C(Cc2ccccc2)NS(=O)(=O)c2ccc3c(c2)CCC(=O)N3)cc1 (centres undefined) | 0.0976 |
| O=C(NNC(=O)c1sccc1-n1cccc1)c1ccccc1 | 0.869 |
| S=c1[nH]nc(-c2ccc3ccccc3n2)n1-c1ccccc1 | 0.119 |
| c1ccc(N2CCN(c3c4c(nc5ncnn35)CCC4)CC2)cc1 | -0.139 |
| COc1ccc(OC)c(NC(=O)c2ccccc2NS(=O)(=O)c2cccc3cccnc23)c1 | 0.685 |
| N=c1n(CCO)c2ccccc2n1CCOc1ccccc1 | -0.208 |
| Cc1nc2cc(Nc3nnc(-c4ccccc4)c4ccccc34)ccc2n1C | -0.174 |
| CCCCCCCC(=O)NNC(=O)c1ccc([N+](=O)[O-])cc1 | -0.209 |
| CCN(CC)CCNC(=O)c1ccc(Cl)c(S(=O)(=O)Nc2ccccc2OC)c1 | 0.323 |
| COC(=O)CCSc1cc(NCCOC(C)=O)c([N+](=O)[O-])c2nonc12 | -0.0935 |
| CC1(c2ccccc2)CC(C)(C)N2C(=O)C3(C(C#N)=C(N)Oc4cc(O)ccc43)c3cccc1c32 (centres undefined) | -0.217 |
| N#Cc1nc(-c2ccccc2)oc1NCC1CCCO1 (centres undefined) | -0.084 |
| O=C(Cc1ccc(Cl)cc1)Nc1ccc(N2CCN(C(=O)c3ccco3)CC2)cc1 | 0.107 |
| O=C(NCc1ccc2c(c1)OCO2)c1cc2ccccc2o1 | -0.522 |
| COc1ccc(C2C3=C(CC(C)(C)CC3=O)Oc3ncn(CCO)c(=N)c32)cc1OC (centres undefined) | 0.234 |

| Structure (SMILES) | z-score |
| --- | --- |
| O=C(c1ccco1)N1CCN(S(=O)(=O)c2ccc(Cl)s2)CC1 | -0.0642 |
| CC1CCN(c2ccccc2NC(=S)NC(=O)c2cccs2)CC1 | 1.61 |
| CC1Cc2cc(/C(O)=C3/C(=O)C(=O)N(CCCn4ccnc4)C3c3ccco3)ccc2O1 (centres undefined) | -0.193 |
| Cc1ccc2c(CC(=O)NNC(=O)c3ccccc3)coc2c1 | -0.29 |
| Cc1cccc(-n2c(C)nc3cc(C(=O)NCc4ccc5c(c4)OCO5)ccc32)c1 | 0.471 |
| S=C(NCCc1ccccc1)N/N=C/c1c(Cl)cccc1Cl | 0.353 |
| CC1=CC(C)(C)Nc2ccc(OC(=O)C(Cc3ccccc3)N3C(=O)c4ccccc4C3=O)cc21 (centres undefined) | 1.05 |
| CCOc1ccccc1NC(=O)Cc1c(F)cccc1Cl | -0.491 |
| Cc1ccc(S(=O)(=O)Nc2ccc3nc(C)sc3c2)cc1 | -0.613 |
| C/C(=N\NC(=S)NCCc1ccccc1)c1cccs1 | 3.65 (active) |
| CC(C)NC(=O)c1ccccc1NC(=O)/C=C/c1cccc([N+](=O)[O-])c1 | -0.52 |
| CC(=O)c1nc(N2C(=O)CC(Cc3cccc(C)c3)C2=O)sc1C (centres undefined) | -0.395 |
| Cc1ccc(CSc2nnc(-c3ccc(S(=O)(=O)N4CCCC4)cc3)o2)cc1 | 1.62 |
| CC(=O)Nc1ccc(NC(=O)Cc2sc(C)nc2-c2ccc(C)cc2)cc1 | -0.345 |
| COC(=O)C1CCN(C(=O)COc2cc3sc(C)nc3c3sccc23)CC1 | -1.34 |
| Cc1ccc(N2CC(C(=O)N/N=C/c3cccc([N+](=O)[O-])c3)CC2=O)cc1 (centres undefined) | -0.282 |
| CCOC(=O)Cc1csc(NC(=O)c2ccc(Br)s2)n1 | 1.08 |
| Cc1cccc(N2CCN(C(=O)COc3ccc4c(c3)CCC4)CC2)c1C | -0.161 |
| Cc1noc(/C=C/N(C)C)c1S(=O)(=O)N1CCCC(C(=O)NCCC2=CCCCC2)C1 (centres undefined) | -0.237 |
| CCCOc1ccc(N2C(=O)CC(N3CCN(c4nc5ccccc5s4)CC3)C2=O)cc1 (centres undefined) | 0.835 |
| CCOC(=O)c1cnn2c(C)cc(-c3ccccc3)nc12 | 2.74 |
| C=CCNC(=S)Nc1ccc(F)cc1F | -0.172 |

| Structure (SMILES) | z-score |
| --- | --- |
| COc1ccc(C)c(S(=O)(=O)Nc2ccc(OCC(=O)O)cc2)c1 | 0.2 |
| Cc1cc(S(=O)(=O)N2CCN(c3ccc(F)cc3)CC2)c(C)s1 | -0.128 |
| O=C(NCCN1CCCC1)c1ccc(CS(=O)(=O)c2c(Cl)cccc2Cl)o1 | -0.063 |
| CCc1cc(-c2n[nH]c(=S)n2-c2ccccc2C)cs1 | -0.325 |
| O=C(c1ccccc1)N(Cc1ccc(F)cc1)C1CCS(=O)(=O)C1 (centres undefined) | -0.0413 |
| CCOC(=O)Cn1c(=O)oc2cc(S(=O)(=O)NCCCc3ccccc3)ccc21 | 3.36 (active) |
| COc1ccc(C2/C(=C(\O)c3ccc(OC)c(Cl)c3)C(=O)C(=O)N2CCN(C)C)cc1 (centres undefined) | -0.505 |
| O/N=C/c1cc(Cl)ccc1OCc1ccccc1Cl | -0.352 |
| Cc1ccc(S(=O)(=O)n2cnc3cc([N+](=O)[O-])ccc32)c(C)c1C | -0.143 |
| CC(C)CNC(C(=O)Nc1ccc([N+](=O)[O-])cc1Br)c1ccccc1 (centres undefined) | -0.337 |
| Cc1ccc(N2C(=O)c3ccccc3C2Nc2ccccc2)nc1 (centres undefined) | -0.424 |
| O=C(NNC(=S)NC(=O)c1cccnc1)c1ccc(Cl)cc1 | 0.171 |
| Cc1ccc(-c2nn(CCC#N)cc2C=C(C#N)C#N)cc1 | 0.287 |
| CNS(=O)(=O)c1cccc(C(=O)OC2CCCCC2=O)c1 (centres undefined) | 2.06 |
| CCOC(=O)Cc1csc(NC(=S)NC(=O)c2ccccc2Br)n1 | 7.57 (active) |
| CCc1ccc(NCc2nc3ccccc3c(=O)[nH]2)cc1 | -0.644 |
| Cn1nnnc1SCC(=O)NC1CCCCC1 | -0.00615 |
| O=C(NCCO)NC(=S)c1ccccc1 | -0.169 |
| CCCOC(=O)c1ccc(NC(=O)Oc2ccccc2)cc1 | 0.454 |
| CCS(=O)(=O)n1nc(-c2ccccc2)nc1NCc1ccco1 | 2.2 |
| C=CCn1c(SCC(=O)Nc2sccc2C(N)=O)nc2ccc(Cl)cc2c1=O | 5.23 (active) |
| CCN(CC)S(=O)(=O)c1csc(C(=O)NC2CCCCC2)c1 | 0.101 |

| Structure (SMILES) | z-score |
| --- | --- |
| O=C(Cn1nnc(-c2ccccc2-n2cnnn2)n1)N1CCCCC1 | 0.026 |
| COc1ccc(Nc2nc(N)nc(COc3ccc(OC)cc3)n2)cc1 | -0.113 |
| O=C(Nc1cnn(Cc2ccccc2)c1)c1nc2ncccn2n1 | -0.222 |
| Cn1c(SCC(=O)c2ccccc2F)nnc1C1CC1 | -0.74 |
| CCN(c1ccccc1)S(=O)(=O)c1cc(C(=O)Nc2ccccc2Cl)ccc1F | 2.19 |
| Cc1ccc2c(CC(=O)NCc3ccc4c(c3)OCO4)coc2c1 | 0.281 |
| Cc1ccc(/C(O)=C/C(=O)C(=O)NNC(=O)C(O)(c2ccccc2)c2ccccc2)cc1 | 2.44 |
| O=C(Nc1ccc2[nH]c(=S)sc2c1)c1ccccc1 | 11.9 (active) |
| Cc1cc(N2CCN(c3ccccc3Cl)CC2)n2cc(-c3ccccc3)nc2n1 | 0.105 |
| CCc1ccccc1NC(=O)C(C#N)Cc1cccnc1 (centres undefined) | 0.345 |
| O=C(NCC1CCCO1)C1CCN(S(=O)(=O)c2cccc3nonc23)CC1 (centres undefined) | 0.153 |
| CCOC(=O)c1c(-c2ccccc2)csc1NC(=O)CCN1C(=O)c2ccccc2C1=O | -0.51 |
| CCS(=O)(=O)N1CCN(c2ccc(Cl)cc2[N+](=O)[O-])CC1 | 0.325 |
| Cc1cccc(NC(=O)CSc2nsc(SCC(=O)Nc3cccc(C)c3)c2C#N)c1 | -0.0761 |
| CCOc1ccc(NC(=O)c2ccco2)cc1 | -0.0362 |
| O=C(Nc1ccc(C(F)(F)F)cc1)c1cc(-c2cccnc2)nc2ccc(Br)cc12 | -0.0141 |
| COc1ccc(C)cc1S(=O)(=O)Nc1ccccc1C | -0.428 |
| COc1ccc(N2C(=O)CC(c3ccc(OC(C)C)cc3)C2=O)cc1 (centres undefined) | -0.209 |
| O=C(CC1NCCNC1=O)OCc1ccccc1 (centres undefined) | 0.419 |
| CCOC(=O)c1c(-c2ccccc2)oc2ccc(OC)cc12 | 0.0333 |
| COc1cc(NC(=O)COC(=O)CNC(=O)c2ccc(Cl)cc2)c(C)cc1[N+](=O)[O-] | -0.644 |
| Cc1cc(O)c2c(-c3ccccc3)cc(=O)oc2c1 | 2.16 |

| Structure (SMILES) | z-score |
| --- | --- |
| CCCN(CCC)CCNC(=O)C(NS(=O)(=O)c1ccc2c(c1)CCC(=O)N2)c1ccccc1 (centres undefined) | 10 (active) |
| O=C(CSc1nc(C2CCCCC2)nc2ccccc12)NCc1ccc2c(c1)OCO2 | -1.07 |
| CC1CCN(CCCNC(=O)c2ccc3c(=O)n(CCc4ccccc4)c(=O)[nH]c3c2)CC1 | 4.09 (active) |
| CC(C)CCNC(=O)C(C)N(C(=O)Cn1nnc(-c2ccc(F)cc2)n1)C1CCCC1 (centres undefined) | 2.82 |
| C=CCn1c(-c2csc(-c3ccc(Cl)cc3)n2)n[nH]c1=S | 2.89 |
| CCCn1c(SCC(=O)/C(C#N)=C(\C)N)n[nH]c1=O | -0.649 |
| Clc1cccc(CSc2nc3ccncc3[nH]2)c1 | 9.69 (active) |
| CC(C)OC(=O)CSc1nnc(Cc2ccccc2)n1Cc1ccco1 | -0.4 |
| CNC(=S)NN(c1ccccc1)c1ccccc1 | -0.0349 |
| O=C(C[n+]1cc(-c2ccccc2)n2c1CCC2)N1c2ccccc2Sc2ccccc21 | -0.288 |
| C=CCc1c(C)nc(C)nc1N/N=C/c1ccccc1 | -0.683 |
| O=C(COc1ccc(S(=O)(=O)NC2CCCCC2)cc1Cl)Nc1ccc2c(c1)OCO2 | 0.2 |
| Cc1cccc(Nc2nc(N)c([N+](=O)[O-])c(N3CCCC(C)C3)n2)c1 (centres undefined) | -0.0648 |
| COc1ccc(CCCC(=O)Nc2ccccc2F)cc1 | 0.0152 |
| CCOc1cc(CNCCc2ccc(S(N)(=O)=O)cc2)ccc1OCC(=O)NC1CCCCC1 | 0.417 |
| c1cc(-c2nnc3n2CCCCC3)ccn1 | 0.91 |
| COc1ccccc1C(=O)NC(=S)NNC(=O)c1sc2ccccc2c1Cl | 3.35 (active) |
| Cc1ccccc1C(=O)Nc1ccccc1C(=O)N/N=C\c1ccco1 | 5.6 (active) |
| O=C(CSc1ncccn1)N/N=C/c1cccc([N+](=O)[O-])c1 | 1.35 |
| O=C(CSc1nc2c(c(C(F)(F)F)n1)CCc1ccccc1-2)NCc1ccc(F)cc1 | 0.759 |
| COc1cc(C#CC#CCN2CCCCC2)ccc1O | 2.82 |
